Columns and labels:
Assay in all cases: DAPPL (digital affinity profiling via proximity ligation, sequencing); 10 mM Tris-HCl pH 7.5, 50 mM NaCl, 1 mM DTT, 4% glycerol, room temperature, 30 min; GST-TFs on glutathione beads, 16-mer random dsDNA library, 0.1% formaldehyde crosslink after washing; high values mean tight binding
Settings in all cases: protein: recombinant; tags: N-terminal GST; dsDNA, one strand shown
[1] = molecular target: T1, FLI1 (Homo sapiens, UniProt Q01543 1-452)
T1 sequence: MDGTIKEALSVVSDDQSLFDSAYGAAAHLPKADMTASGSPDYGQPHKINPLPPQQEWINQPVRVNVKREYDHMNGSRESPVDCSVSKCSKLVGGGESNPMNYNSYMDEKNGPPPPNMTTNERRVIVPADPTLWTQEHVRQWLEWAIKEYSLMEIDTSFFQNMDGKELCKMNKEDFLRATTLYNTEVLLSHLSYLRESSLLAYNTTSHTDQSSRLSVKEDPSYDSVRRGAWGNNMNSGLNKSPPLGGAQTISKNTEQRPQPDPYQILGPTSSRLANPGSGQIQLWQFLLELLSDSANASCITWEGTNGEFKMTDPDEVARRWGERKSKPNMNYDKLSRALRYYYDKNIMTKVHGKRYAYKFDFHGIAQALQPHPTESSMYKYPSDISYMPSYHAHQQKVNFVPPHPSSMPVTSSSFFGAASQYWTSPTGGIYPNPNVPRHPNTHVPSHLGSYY
Procedure, shortened: (§1)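 Each value of binding signal is a hexamer's read frequency for a factor divided by the same hexamer's frequency in the tag-only sample. Barcoded, bead-captured GST fusions of human transcription factors made in yeast were pooled with that sample and incubated with 200 nmole of a random double-stranded 16-mer DNA library in Tris/NaCl/DTT/glycerol buffer at room temperature for 30 min. Washing, 0.1% formaldehyde crosslinking, proximity ligation, PCR and Illumina NextSeq500 sequencing followed.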

[2] = molecular target: T2, ELK1 (Homo sapiens, UniProt P19419 1-428)
T2 sequence: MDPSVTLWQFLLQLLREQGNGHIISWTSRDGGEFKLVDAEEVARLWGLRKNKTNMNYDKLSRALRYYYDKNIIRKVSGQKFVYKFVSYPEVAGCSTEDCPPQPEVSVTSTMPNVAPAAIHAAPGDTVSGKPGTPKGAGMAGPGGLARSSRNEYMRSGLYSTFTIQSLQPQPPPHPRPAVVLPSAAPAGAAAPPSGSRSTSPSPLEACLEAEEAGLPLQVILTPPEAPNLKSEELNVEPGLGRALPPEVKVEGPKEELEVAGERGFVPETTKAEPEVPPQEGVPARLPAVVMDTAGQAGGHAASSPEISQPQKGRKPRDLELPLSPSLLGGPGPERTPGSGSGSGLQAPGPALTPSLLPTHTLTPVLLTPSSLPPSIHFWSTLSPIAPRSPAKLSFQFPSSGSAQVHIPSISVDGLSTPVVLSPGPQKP
Procedure, shortened: as §1

[3] = molecular target: T3, GABPA (Homo sapiens, UniProt Q06546 1-454)
T3 sequence: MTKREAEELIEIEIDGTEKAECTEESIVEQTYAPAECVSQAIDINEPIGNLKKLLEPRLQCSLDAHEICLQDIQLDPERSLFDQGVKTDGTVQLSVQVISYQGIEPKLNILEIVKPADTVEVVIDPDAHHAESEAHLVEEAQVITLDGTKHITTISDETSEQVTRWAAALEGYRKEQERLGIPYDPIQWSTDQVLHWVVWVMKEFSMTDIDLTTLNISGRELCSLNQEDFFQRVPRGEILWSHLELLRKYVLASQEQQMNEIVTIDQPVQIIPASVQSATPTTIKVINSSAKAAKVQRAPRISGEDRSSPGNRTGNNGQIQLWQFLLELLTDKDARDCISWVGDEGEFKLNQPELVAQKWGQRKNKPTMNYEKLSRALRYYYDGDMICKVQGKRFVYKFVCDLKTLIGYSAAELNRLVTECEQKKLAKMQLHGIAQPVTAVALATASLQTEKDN
Procedure, shortened: as §1

[4] = molecular target: T4, ERG (Homo sapiens, UniProt P11308 1-479)
T4 sequence: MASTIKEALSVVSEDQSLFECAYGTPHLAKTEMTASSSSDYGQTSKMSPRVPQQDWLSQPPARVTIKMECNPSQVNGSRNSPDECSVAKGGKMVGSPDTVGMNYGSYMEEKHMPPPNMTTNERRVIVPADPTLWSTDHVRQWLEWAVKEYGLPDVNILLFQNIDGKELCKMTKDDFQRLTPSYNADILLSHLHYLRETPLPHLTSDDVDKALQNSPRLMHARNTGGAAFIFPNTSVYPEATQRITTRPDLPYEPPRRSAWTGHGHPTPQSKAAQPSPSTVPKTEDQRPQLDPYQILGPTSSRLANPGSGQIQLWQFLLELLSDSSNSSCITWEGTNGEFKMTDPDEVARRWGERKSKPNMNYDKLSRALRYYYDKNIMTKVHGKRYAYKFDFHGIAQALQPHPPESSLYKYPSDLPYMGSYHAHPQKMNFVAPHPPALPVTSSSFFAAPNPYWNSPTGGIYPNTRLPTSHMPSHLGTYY
Procedure, shortened: as §1

[5] = molecular target: ELF1 (Homo sapiens, UniProt P32519 1-619)
ELF1, sequence (P32519 whole entry): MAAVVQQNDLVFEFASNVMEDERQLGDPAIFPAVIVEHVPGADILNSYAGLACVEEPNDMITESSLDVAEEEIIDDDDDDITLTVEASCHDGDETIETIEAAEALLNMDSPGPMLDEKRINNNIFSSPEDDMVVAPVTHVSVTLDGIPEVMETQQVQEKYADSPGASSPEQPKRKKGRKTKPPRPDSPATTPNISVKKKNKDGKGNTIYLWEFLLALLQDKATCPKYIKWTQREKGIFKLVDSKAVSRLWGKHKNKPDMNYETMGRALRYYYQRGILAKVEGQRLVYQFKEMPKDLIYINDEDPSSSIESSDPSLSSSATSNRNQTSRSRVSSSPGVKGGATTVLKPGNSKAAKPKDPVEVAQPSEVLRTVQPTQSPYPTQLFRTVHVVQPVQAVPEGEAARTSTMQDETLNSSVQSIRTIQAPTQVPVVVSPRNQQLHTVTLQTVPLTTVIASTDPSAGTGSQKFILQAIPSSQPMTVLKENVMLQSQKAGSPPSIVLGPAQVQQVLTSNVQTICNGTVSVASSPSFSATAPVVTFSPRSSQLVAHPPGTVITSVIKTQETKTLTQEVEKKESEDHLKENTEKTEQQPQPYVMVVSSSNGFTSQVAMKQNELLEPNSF
Procedure, shortened: as §1

[6] = molecular target: T5, EHF (Homo sapiens, UniProt Q9NZC4 1-300)
T5 sequence: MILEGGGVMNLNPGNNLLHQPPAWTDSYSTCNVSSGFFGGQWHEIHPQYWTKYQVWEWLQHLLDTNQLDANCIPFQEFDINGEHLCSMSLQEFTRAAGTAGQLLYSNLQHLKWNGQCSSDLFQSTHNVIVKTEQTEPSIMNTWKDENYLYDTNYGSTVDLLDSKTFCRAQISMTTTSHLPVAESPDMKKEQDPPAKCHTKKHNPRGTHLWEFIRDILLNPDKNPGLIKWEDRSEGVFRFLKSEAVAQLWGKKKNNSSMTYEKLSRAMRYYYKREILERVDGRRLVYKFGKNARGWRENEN
Procedure, shortened: as §1

[7] = molecular target: SPI1 (Homo sapiens, UniProt P17947 1-270)
Procedure, shortened: as §1

[8] = molecular target: SPIB (Homo sapiens, UniProt Q01892 1-262)
SPIB, sequence (Q01892 whole entry): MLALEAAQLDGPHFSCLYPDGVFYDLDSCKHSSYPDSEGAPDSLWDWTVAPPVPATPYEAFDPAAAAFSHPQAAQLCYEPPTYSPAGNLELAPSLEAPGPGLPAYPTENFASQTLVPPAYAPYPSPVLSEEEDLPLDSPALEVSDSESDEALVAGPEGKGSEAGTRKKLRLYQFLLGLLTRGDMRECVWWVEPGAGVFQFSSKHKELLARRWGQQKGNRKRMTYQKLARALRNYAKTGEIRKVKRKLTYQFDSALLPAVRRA
Procedure, shortened: as §1

[9] = molecular target: T6, ELK3 (Homo sapiens, UniProt P41970 1-407)
T6 sequence: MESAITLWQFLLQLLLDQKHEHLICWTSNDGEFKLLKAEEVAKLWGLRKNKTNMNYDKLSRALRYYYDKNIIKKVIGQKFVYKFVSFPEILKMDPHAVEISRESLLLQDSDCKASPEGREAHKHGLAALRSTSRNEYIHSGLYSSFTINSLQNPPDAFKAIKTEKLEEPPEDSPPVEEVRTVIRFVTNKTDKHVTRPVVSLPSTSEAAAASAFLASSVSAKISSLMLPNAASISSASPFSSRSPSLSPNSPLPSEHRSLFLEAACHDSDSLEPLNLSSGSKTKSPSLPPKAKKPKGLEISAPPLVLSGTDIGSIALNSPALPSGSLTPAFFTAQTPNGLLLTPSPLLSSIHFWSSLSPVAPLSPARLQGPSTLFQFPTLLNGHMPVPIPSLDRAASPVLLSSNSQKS
Procedure, shortened: as §1

| Sequence | binding signal [1] | binding signal [2] | binding signal [3] | binding signal [4] | binding signal [5] | binding signal [6] | binding signal [7] | binding signal [8] | binding signal [9] |
| --- | --- | --- | --- | --- | --- | --- | --- | --- | --- |
| CAACCA | 1.15 fold enrichment (6-mer frequency, TF over GST control) | 1.15 fold enrichment (6-mer frequency, TF over GST control) | 1.12 fold enrichment (6-mer frequency, TF over GST control) | 1.03 fold enrichment (6-mer frequency, TF over GST control) | 1.15 fold enrichment (6-mer frequency, TF over GST control) | 1.13 fold enrichment (6-mer frequency, TF over GST control) | 1.11 fold enrichment (6-mer frequency, TF over GST control) | 1.06 fold enrichment (6-mer frequency, TF over GST control) | 1.18 fold enrichment (6-mer frequency, TF over GST control) |
| TTCCGT | 1.79 fold enrichment (6-mer frequency, TF over GST control) | 2.11 fold enrichment (6-mer frequency, TF over GST control) | 1.76 fold enrichment (6-mer frequency, TF over GST control) | 2.13 fold enrichment (6-mer frequency, TF over GST control) | 1.74 fold enrichment (6-mer frequency, TF over GST control) | 2 fold enrichment (6-mer frequency, TF over GST control) | 2.14 fold enrichment (6-mer frequency, TF over GST control) | 2.07 fold enrichment (6-mer frequency, TF over GST control) | 1.86 fold enrichment (6-mer frequency, TF over GST control) |
| CTGATC | 1.16 fold enrichment (6-mer frequency, TF over GST control) | 1.54 fold enrichment (6-mer frequency, TF over GST control) | 1.4 fold enrichment (6-mer frequency, TF over GST control) | 1.42 fold enrichment (6-mer frequency, TF over GST control) | 1.4 fold enrichment (6-mer frequency, TF over GST control) | 1.39 fold enrichment (6-mer frequency, TF over GST control) | 1.27 fold enrichment (6-mer frequency, TF over GST control) | 1.4 fold enrichment (6-mer frequency, TF over GST control) | 1.4 fold enrichment (6-mer frequency, TF over GST control) |
| GTGTTT | 1.15 fold enrichment (6-mer frequency, TF over GST control) | 1.19 fold enrichment (6-mer frequency, TF over GST control) | 1.08 fold enrichment (6-mer frequency, TF over GST control) | 1.07 fold enrichment (6-mer frequency, TF over GST control) | 1.16 fold enrichment (6-mer frequency, TF over GST control) | 1.09 fold enrichment (6-mer frequency, TF over GST control) | 1.11 fold enrichment (6-mer frequency, TF over GST control) | 1.16 fold enrichment (6-mer frequency, TF over GST control) | 1.2 fold enrichment (6-mer frequency, TF over GST control) |
| TAGTCC | 1.09 fold enrichment (6-mer frequency, TF over GST control) | 1.05 fold enrichment (6-mer frequency, TF over GST control) | 1.12 fold enrichment (6-mer frequency, TF over GST control) | 1.08 fold enrichment (6-mer frequency, TF over GST control) | 1.15 fold enrichment (6-mer frequency, TF over GST control) | 1.05 fold enrichment (6-mer frequency, TF over GST control) | 1.07 fold enrichment (6-mer frequency, TF over GST control) | 1.06 fold enrichment (6-mer frequency, TF over GST control) | 1.07 fold enrichment (6-mer frequency, TF over GST control) |
| CGCTCA | 1.13 fold enrichment (6-mer frequency, TF over GST control) | 1.21 fold enrichment (6-mer frequency, TF over GST control) | 1.16 fold enrichment (6-mer frequency, TF over GST control) | 1.25 fold enrichment (6-mer frequency, TF over GST control) | 1.13 fold enrichment (6-mer frequency, TF over GST control) | 1.18 fold enrichment (6-mer frequency, TF over GST control) | 1.16 fold enrichment (6-mer frequency, TF over GST control) | 1.16 fold enrichment (6-mer frequency, TF over GST control) | 1.13 fold enrichment (6-mer frequency, TF over GST control) |
| GAAACG | 1.17 fold enrichment (6-mer frequency, TF over GST control) | 1.26 fold enrichment (6-mer frequency, TF over GST control) | 1.2 fold enrichment (6-mer frequency, TF over GST control) | 1.38 fold enrichment (6-mer frequency, TF over GST control) | 1.18 fold enrichment (6-mer frequency, TF over GST control) | 1.19 fold enrichment (6-mer frequency, TF over GST control) | 1.17 fold enrichment (6-mer frequency, TF over GST control) | 1.25 fold enrichment (6-mer frequency, TF over GST control) | 1.27 fold enrichment (6-mer frequency, TF over GST control) |

Source: PMC7862700, “An all-to-all approach to the identification of sequence-specific readers for epigenetic DNA modifications on cytosine”
